Among all 410,000 compounds or so, about 18,000 (4.4%) were called active. Another 7% or so got no clear call; they are omitted. For the sample, actives were picked, then their nearest neighbours and some compounds at random. Values without a mark were called inactive. Rule as the data show it: active = activity change below about -60%; inconclusive = no clear call, values can overlap the other calls; inactive = above about -39%.
% is scaled to controls: 0 for no effect and ±100 for the full control effect.

The test in a line: qHTS Assay for inhibitors of the human cytomegalovirus (HCMV). The settings on record: HFF cells, HCMV-luciferase reporter, 72 h; at 57.5 µM; stronger effect = lower value. In outline:
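Human foreskin fibroblasts infected with luciferase-reporter HCMV at MOI 1 PFU/cell, compounds at two doses. Luciferase measured 72 h post infection; normalized to buffer-only basal and Salinomycin (10uM) controls.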
For `COc1ccc(N2CCN(c3ccc([N+](=O)[O-])nc3)CC2)cc1`, the activity change, negative = inhibition is -29.8%. For the molecule `CCc1ccc(Nc2nn3c(=O)c4cc5c(cc4nc3s2)OCO5)cc1`, the activity change, negative = inhibition is 9.55%.

Take `CCN(CC)c1ccc(NC(=O)Cn2nc3c(cc2=O)CCCC3)c(C)c1`: the activity change, negative = inhibition is -12.7%. The same measure for `CCC1=Nc2cc(C(=O)NCCCOC(C)C)ccc2Sc2ccc(C)cc21`: -62.8% (active); for `Cc1sc2ncn(CC(=O)N3CCN(c4ccc(F)cc4)CC3)c(=O)c2c1S(=O)(=O)N1CCN(c2ncccn2)CC1`: -4.66%; for `CCNC(=O)c1cc2n(n1)CCCN(Cc1ccc(C)cc1)C2=O`: -3.42%. For the molecule `Cc1cccn2c(=O)c3cc(C(=O)NC(C)c4ccccc4)c(=N)n(CCCO)c3nc12` (stereo not given), the activity change, negative = inhibition was -15.1%.

On to `C/C(=N\NC(=O)COc1c(C)cccc1C)c1cccs1`, for which the activity change, negative = inhibition is -1.76%. In the case of `COc1ccc(CCn2c(=N)c(C(=O)NCc3ccco3)cc3c(=O)n4cccc(C)c4nc32)cc1`, the activity change, negative = inhibition is -83.4% (active).

With `CCc1ccc(C2CC(=O)c3c([nH]c(C(=O)OCc4ccc(C)cc4)c3C)C2)cc1` (stereo not given), the activity change, negative = inhibition is -27.1%. For the molecule `CC(=O)c1ccc(NC(=O)c2sc3nc4n(c(=O)c3c2C)CCCCC4)cc1`, the activity change, negative = inhibition is 23.1%. Turning to `O=C(/C=C/c1ccc([N+](=O)[O-])o1)NNC(=O)c1ccc(F)cc1`, the activity change, negative = inhibition was -99.5% (active). Consider `O=C(COc1ccccc1Cl)Nc1ccccc1C(=O)NC1CC1`, for which the activity change, negative = inhibition was -2.06%. For the molecule `CCN1CCN(c2ncnc3c2cnn3-c2ccc(C)c(C)c2)CC1`, the activity change, negative = inhibition is -1.25%.

Consider `COc1cccc(C(=O)NC2=NC(c3ccc(N(C)C)cc3)CC(=O)N2)c1` (stereo not given), for which the activity change, negative = inhibition was 1.4%.

Regarding `COC(=O)c1ccc(CSc2nnc(N)s2)o1`, the activity change, negative = inhibition is -25.6%. The same measure for `CC(C)(Oc1ccc(C2CC2(Cl)Cl)cc1)C(=O)O` (stereo not given): -0.36%; for `CCCOc1ccc(N2C(=O)CC(N(CCc3ccc(S(N)(=O)=O)cc3)C(C)=O)C2=O)cc1` (stereo not given): 29.6%; for `Oc1c(CN2CCN(c3ccc(F)cc3)CC2)cc(Cl)c2cccnc12`: -102% (active).

On to `CCOc1ccc(NC(=O)Cn2c(=O)n(CCCC(=O)NCc3ccc4c(c3)OCO4)c(=O)c3ccccc32)cc1`, for which the activity change, negative = inhibition is 22.9%.

As to `COc1ccc(-c2c(C)c3ccc(O)c(CN4CCCC4)c3oc2=O)cc1OC`, the activity change, negative = inhibition was 8.47%. As to `CSc1ncnc2sc(C)c(C)c12`, the activity change, negative = inhibition is -17.9%.

Regarding `Cn1c(-c2sc3cc(C(F)(F)F)cnc3c2-c2ccccc2)n[nH]c1=S`, the activity change, negative = inhibition is 18.8%. Then `O=C(Nc1ccn(Cc2ccccc2)n1)c1n[nH]c([N+](=O)[O-])c1Cl`, with -0.724%; and `CC(C)(C)c1ccc(S(=O)(=O)Nc2ccc(O)c(Sc3nc4ccccc4s3)c2)cc1`, with -13.2%; and `CC(C)COP(=O)(c1ccc(N(C)C)cc1)C(Nc1ccccc1)c1cccnc1` (stereo not given), with -101% (active).

Regarding `Cc1cn(C)c(CC(=O)NCc2ccc(Cl)cc2)c1C(=O)O`, the activity change, negative = inhibition was -3.74%. As to `COc1ccc(C(=O)N2CCCC(C(=O)c3ccccc3OC)C2)cc1OC` (stereo not given), the activity change, negative = inhibition is -10.3%. Take `O=C(NCCc1ccccc1)C(=O)NCC(c1ccco1)S(=O)(=O)c1ccccc1` (stereo not given): the activity change, negative = inhibition was -21.8%. Consider `O=C(CN1C2CCC1CC(NC(=O)C1CC1)C2)NCc1ccccc1` (stereo not given), for which the activity change, negative = inhibition is 18.9%.

As for `Cc1ccc(N(Cc2cc(=O)[nH]c3ccccc23)C(=O)CCl)cc1`, the activity change, negative = inhibition was -101% (active). Take `CCOC(=O)c1c(C)[nH]c(C)c1S(=O)(=O)N1CCCC(C(=O)NCc2ccccc2Cl)C1` (stereo not given): the activity change, negative = inhibition is -15.8%. As to `COc1cc(-c2noc(C3CCCN(S(=O)(=O)c4cccc(Cl)c4)C3)n2)cc(OC)c1OC` (stereo not given), the activity change, negative = inhibition was 41.5%. With `CSc1nc(-c2ccccc2Cl)nc2c1Cc1c(CO)cnc(C)c1O2`, the activity change, negative = inhibition is 9.54%. As to `COc1ccc(CCC(=O)N2CCN(S(=O)(=O)c3ccc(OC)cc3)CC2)cc1`, the activity change, negative = inhibition was -31.5%. Then `COc1cc2c(cc1OC)C(c1cccc([N+](=O)[O-])c1)=NCC2`, with 54.4%. For `COc1ccc(N=CN2c3ccccc3-n3cccc3C2CCc2ccccc2)cc1` (stereo not given), the activity change, negative = inhibition was 29.9%. Consider `CCOc1ccc(NC(=O)C(CC(C)C)N2Cc3ccccc3C2=O)cc1` (stereo not given), for which the activity change, negative = inhibition is 9.79%. `Cc1ccc(CS(=O)(=O)CCC(=O)NC2CC2)cc1`: the activity change, negative = inhibition was -21.8%. For `COc1ccc(Cc2nc3ccc(C(=O)NCc4ccccc4C)cc3o2)cc1`, the activity change, negative = inhibition was -89.9% (active). `CCCCSc1ncnc2c1sc1nc(N3CCOCC3)c3c(c12)CCCC3`: the activity change, negative = inhibition was 1.23%. Turning to `COc1cc(CNCCSc2nnnn2C)ccc1OCc1c(F)cccc1Cl`, the activity change, negative = inhibition is -60.3% (active).

Regarding `Cc1ccc(OCc2nc(C#N)c(N3CCCC3)o2)cc1`, the activity change, negative = inhibition was -14.4%. Turning to `Cc1cc(C)cc(NC(c2nnc(-c3cccc(F)c3)o2)c2ccc(F)cc2Cl)c1` (stereo not given), the activity change, negative = inhibition is -0.542%.

Regarding `O=C(Nc1cccc(-c2cscn2)c1)C1CCN(Cc2ccsc2)CC1`, the activity change, negative = inhibition is -33.6%.

On to `COc1ccc(S(=O)(=O)NCC(c2ccc(N(C)C)cc2)N2CCc3ccccc32)cc1OC` (stereo not given), for which the activity change, negative = inhibition was 34.1%. In the case of `COc1ccc(N2CCN(S(=O)(=O)c3cc(Br)cnc3N)CC2)cc1`, the activity change, negative = inhibition was 19.7%. Consider `CCOC(=O)CC1COCCN1C(=O)c1cc(COc2ccc(F)c(F)c2)on1` (stereo not given), for which the activity change, negative = inhibition is 53.9%. In the case of `Clc1ccc2nc(-c3ccccc3)nc(C(Cl)Cl)c2c1`, the activity change, negative = inhibition was -78.3% (active). Take `CC(C)CCN(C(=O)Nc1ccc(Cl)c(Cl)c1)C(C)c1cccs1` (stereo not given): the activity change, negative = inhibition is 15.6%. With `CC(C)Nc1ncnc2c1ncn2[C@H]1CN(Cc2ccncc2)C[C@@H](CO)O1`, the activity change, negative = inhibition is 23.6%. On to `COc1ccc(Br)cc1CNC(=O)c1cc(=O)[nH]c2ccc(S(=O)(=O)N3CCCC3)cc12`, for which the activity change, negative = inhibition is 37.6%.

With `NC1=CC(=O)C(=O)c2cccnc21`, the activity change, negative = inhibition was -78.2% (active).

As for `CCOC(=O)CNC(=O)c1cc2c(=O)n3cccc(C)c3nc2s1`, the activity change, negative = inhibition is 9.74%.

In the case of `CC(C)CN(Cc1c(O)ccc2c(=O)c(-c3ccccc3)coc12)CC(C)C`, the activity change, negative = inhibition was -72.9% (active).

For the origin of these results see PubChem BioAssay AID1259415 (National Center for Advancing Translational Sciences (NCATS), 2018).
